From PubChem
Rows were chosen to be rich in hits. Some 2.8% of all compounds tested hit in one or more screens of this group.
KDM5B inhibitor: Primary screen for KDM5B Histone Demethylases FDH-coupled qHTS | KDM5B demethylase, FDH-coupled NADH fluorescence (FDH is formaldehyde dehydrogenase) | AID 1347165, 2019 | 220,000 compounds, 2.6% hits | Potency, µM (top dose mostly 57.7 µM), usual class: inhibitors; further: potency means the concentration at half of the fitted maximal effect; 0% is about no effect; nearly all actives have a fitted effect of over 70% in size
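Coupled FDH/NAD⁺ fluorescence readout. KDM5BΔAP 200 nM final; compound titration, 10 min RT preincubation; substrate mix 12.5 µM H3K4me3, 25 µM 2-OG, 50 µM Fe(II), 100 µM ascorbate, 0.25 mM NAD⁺, 0.25 U/mL FDH; ΔRFU over 30 min.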
HEK293 viab: GF-AFC viability counterscreen for inhibitors of alpha-synuclein gene (SNCA) expression; HEK-293-SNCA-luc viability, GF-AFC fluorescence, 24 h; Potency, µM (series often up to 57.1 µM), without a hit: top-dose activity change, negative = cytotoxicity, most hits filed as cytotoxic; AID 1671193, 2021; 150,000 compounds, 0.12% hits;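 further: potency means the concentration at half of the fitted maximal effect; 0% = DMSO-treated cells and -100% = medium-only wells without cells; nearly all actives have a fitted effect of over 30% in size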
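Cytotoxicity counterscreen: after 24 h compound treatment of genome-edited SNCA-luciferase HEK-293 cells, live-cell protease substrate GF-AFC read by fluorescence after 30 min; activity scaled between DMSO (0%) and medium-only (-100%), curves Hill-fitted.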
SNCA expr inhib: Primary qHTS assay for inhibitors of alpha-synuclein gene (SNCA) expression. AID 1671194, 2021. HEK-293 SNCA-luciferase knock-in, luminescence, 24 h. 140,000 compounds, 0.17% hits. Potency, µM (top dose mostly 57.2 µM), inactives show at the highest dose activity change, negative = inhibition, actives largely listed as inhibitors;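 further: potency means the concentration at half of the fitted maximal effect; plate controls were DMSO cells for no effect and cell-free wells for full effect; nearly all actives have a fitted effect of over 45% in size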
IP6K1 inhibitor: Primary qHTS assay for small molecule inhibitors of Inositol hexaphosphate kinase 1 (IP6K1) | AID 1645851, 2021 | activity change, % (series mostly up to about 58 µM) | Inositol hexakisphosphate kinase 1 (Homo sapiens), Q92551 | IP6K1 kinase, ADP-Glo luminescence, 2 h; stronger effect = lower value | 140,000 compounds, 0.81% hits; in the data active means activity change below about -25%; further: on the % scale 0 is the no-effect control and ±100 the full control effect
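ADP-Glo luminescence measures ADP made by human IP6K1 during a 2 h RT reaction with ATP/IP6 (mix at 1.3 mM/130 uM); top library doses 57.5 and 19.1 uM final.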
Active calls of the source: *; i = inactive; u = inconclusive; x = no result given; [ ] = another dose, or the depositor's remark. Unless noted, the call rests on the fitted dose curve; in most records, active means well fitted curve in the direction sought with a large enough effect; inconclusive means small, poorly fitted or top-dose-only effect, or another doubt; inactive means no such curve, though single readings can be large; an effect the other way counts as inactive or inconclusive.

SMILES	KDM5B inhibitor	HEK293 viab	SNCA expr inhib	IP6K1 inhibitor
Cc1ccc2snc(C(=O)N3CCN(C(=O)Nc4ccccc4)CC3)c2c1	i	x	x	x
CCN(Cc1ccccc1)C(=O)COc1ncnc2ccc(Br)cc12	i	x	x	x
CC(C)c1ccc(C2C3=C(CC(C)(C)CC3=O)OC3=C2C(=O)CC(C)(C)C3)cc1	i	x	x	x
O=C(NC1CCNCC1)C1CCCN(c2nc(-c3ccccc3)nc3c2CCC3)C1 (centres undefined)	u	-29%	-28%	-2
COCCCNC(=O)Nc1c(NC2CCCC2)c2ccccc2oc1=O	i	x	x	x
c1ccc(Cc2noc(-c3nc(-c4ccc5c(c4)OCO5)no3)n2)cc1	35µM*	-8%	19%	-13
COc1cccc(-c2cc(C(=O)NCc3cccnc3)c3cnn(C)c3n2)c1	x	x	x	-15
CCOC(=O)CCNC(=O)N1CCCCCC1c1ccc(C)s1 (centres undefined)	i	x	x	x
COc1ccc(OC)c(CN2CCCn3nc(C)c(-c4cccnc4N4CCOCC4)c32)c1	13µM*	-6%	51%	10
Cn1cccc1CN[C@H]1[C@H](O)[C@@H](N2CCCC2)[C@@H]2OC[C@H]1O2	25µM*	4%[87.6 µM]	14%[87.6 µM]	1
CCC(CC)n1c(COc2ccccc2Cl)nnc1SCC1CC1(Cl)Cl (centres undefined)	i	x	x	x
O=C(c1nccc2ccccc12)N1CCc2nc3cc[nH]n3c(=O)c2C1	u	2%	10%	0
Cc1noc(-c2ccc3c(c2)OCO3)c1C(=O)NCCC(c1ccccc1)c1ccccc1	20µM*	18%	-8%	14
CCN(c1ccc2c(c1)OCO2)C1CN(C(=O)OC(C)(C)C)C1	89µM*	-12%	4%	-17
COc1cccc(-c2nccc3c(=O)cc(N(C)C)oc23)c1	32µM*	0%[87.6 µM]	-3%[87.6 µM]	-12
Cn1cc(-c2cc3c(ccn3Cc3ccncc3)c(N3CCOCC3)n2)cn1	i	11%[87.6 µM]	-30%[87.6 µM]	2
COc1ccc(OCCOC(=O)c2ccc3c(c2)NC(=O)CS3)cc1	i	x	x	x
Cc1cc(NC(=O)c2cc3n(n2)CC(c2ccc4c(c2)OCO4)OC3)ccc1F (centres undefined)	28µM*	-6%	-18%	22
CCNC(=O)c1cccnc1OC1CCN(Cc2ccccn2)C1 (centres undefined)	20µM*	10%	10%	20
Cc1ccccc1Cc1noc(-c2nc(-c3ccc4c(c3)OCO4)no2)n1	28µM*	12%	u	2
Cc1cccc(NC(=O)Cn2c(N(C)Cc3ccccc3)nc(C)cc2=O)c1	i	10%	-13%	9
Cc1ccc(-c2noc(-c3ccc(N4CCC(C)CC4)c([N+](=O)[O-])c3)n2)cc1	i	0%	17%	-7
CC(=O)Nc1ccc(NC(=O)c2cc3n(n2)CC(c2ccc(Br)cc2)OC3)cc1 (centres undefined)	u	-29%	u	-7
COc1ccccc1CNC(=O)[C@H]1CCC[C@H]1NC(=O)c1ccncc1	i	u	0%	17
CCCn1cc(-c2ccncc2)cc1C(=O)NCc1cccc(F)c1	25µM*	5%	4%	1
SMILES	KDM5B inhibitor	HEK293 viab	SNCA expr inhib	IP6K1 inhibitor
CC(=O)NC1(C)CCN(Cc2ccc(-c3cccc(F)c3)cc2)C1 (centres undefined)	u	-1%[87.6 µM]	111%[87.6 µM]	-4
Cc1ccc(C2Cn3nnc(C(=O)N4CCN(C(=O)c5ccc(N(C)C)cc5)CC4)c3CO2)cc1 (centres undefined)	u	1%	22%	-2
Cc1ccc(NC(=O)c2cc3n(n2)CC(c2ccc4c(c2)OCO4)OC3)cc1 (centres undefined)	32µM*	5%	-4%	-8
CS(=O)(=O)N1C[C@H]2CCN(C(=O)c3ccc4[nH]ccc4c3)C[C@H]21	i	1%[12.5 µM]	14%	11
CCCNC(=O)N1CCc2c(sc3ncnc(N4CCN(C)CC4)c23)C1	28µM*	5%	-6%	-3
COc1ccc(NC(=O)c2c(NCc3cccc(OC)c3)sc3c2CCCC3)cc1	u	5%	u	-1
Cc1noc(C)c1-c1cc2c(cc(-c3ccccc3)n2C)c(Nc2ccncn2)n1	35µM*	u	-23%[87.6 µM]	-8
O=C(Cn1ccn2nc3c(c2c1=O)CCCCC3)NCc1ccc(Cl)cc1	u	-11%	-8%	29
O=C(O)CSCC(=O)N[C@H]1C[C@H]2C(=O)Nc3ccc(-c4cccs4)cc3C(=O)N2C1	28µM*	5%	-21%	1
N#CCCn1cc(C(=O)Nc2ccc(Cl)cc2)c(-c2cccs2)n1	i	x	x	x
NC1CCC(n2cc(C(=O)NC3CCCN(c4ncccn4)C3)nn2)CC1 (centres undefined)	25µM*	-9%	4%	8
COc1ccccc1NC(=O)c1cc(S(=O)(=O)N2CCN(c3ccccc3Cl)CC2)ccc1F	i	6%	-2%	-11
Cc1ccc(N=C2NN=C(c3c[nH]c(C(=O)N4CCCC4)c3)CS2)cc1C	i	x	x	x
CC(C)(C)c1cnc(CSc2cnc(NC(=O)C3CCNCC3)s2)o1	x	u	1.5µM*	x
COc1ccc(F)cc1-c1cccc(C(=O)NCC(=O)N2CCOCC2)c1	x	x	x	-8
CC(C)c1cc(C(=O)N2CCN(c3ncccc3C#N)CC2)n(C)n1	32µM*	-3%	-3%	20
O=C(Nc1ccc(Cl)cc1)N1CCN(c2nccc(Nc3ccccc3F)n2)CC1	x	4%[12.5 µM]	-16%	-8
CCc1[nH]c(C(=O)N2CCCC2c2ccc3c(c2)OCCO3)c(C)c1C(=O)OC (centres undefined)	i	x	x	x
O=C(Nc1nc2ccc(F)cc2s1)c1nc(S(=O)(=O)Cc2ccccc2)ncc1Cl	u	32µM*	u	-40*
CC(=O)N1CCCC2(C1)CN(C)c1ccc(C(=O)NC(C)C)cc12 (centres undefined)	35µM*	-2%[87.6 µM]	-5%[87.6 µM]	-3
O=c1c2nc(N3CCC(c4ccccc4)CC3)ccc2ncn1C1CC1	35µM*	-6%[87.6 µM]	1%[87.6 µM]	3
Cn1nc(C2CCNC2)c2c(C(=O)N3CCOCC3)cc(C3CC3)nc21 (centres undefined)	89µM*	-6%	2%	-2
CCC(C(=O)NCc1nnc2c(-c3nc(C(C)C)no3)cccn12)c1ccccc1 (centres undefined)	13µM*	3%	-6%	12
Cc1ccccc1NC(=O)CSc1nc(=O)[nH]c2c1CCCC2	i	x	x	x
O=C(c1noc(-c2ccc(F)cc2)n1)N1CCN(c2ccccc2)CC1	u	0%	32%	-16
CN(C)C(=O)c1ccnc2[nH]ccc12	126µM*	u	-4%[87.6 µM]	-3
O=C(NCc1ccc(Cl)nc1)c1cc2cccnn2n1	35µM*	5%[87.6 µM]	-11%[87.6 µM]	4
